AmpC no deterg: blocks E. coli AmpC beta-lactamase in detergent-free assay; 330,000 compounds, 0.52% hits; Potency, µM (top dose mostly 57.1 µM), for inactives: at the highest dose activity change, negative = inhibition, usual class: inhibitors; AmpC nitrocefin hydrolysis, absorbance 480 nm, 0.0001% Triton; AID 485341;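 also: plate controls were no compound for no effect and no enzyme for full effect; nearly all actives have a fitted effect of over 20% in size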
Target sequence (P00811 whole entry, looked up): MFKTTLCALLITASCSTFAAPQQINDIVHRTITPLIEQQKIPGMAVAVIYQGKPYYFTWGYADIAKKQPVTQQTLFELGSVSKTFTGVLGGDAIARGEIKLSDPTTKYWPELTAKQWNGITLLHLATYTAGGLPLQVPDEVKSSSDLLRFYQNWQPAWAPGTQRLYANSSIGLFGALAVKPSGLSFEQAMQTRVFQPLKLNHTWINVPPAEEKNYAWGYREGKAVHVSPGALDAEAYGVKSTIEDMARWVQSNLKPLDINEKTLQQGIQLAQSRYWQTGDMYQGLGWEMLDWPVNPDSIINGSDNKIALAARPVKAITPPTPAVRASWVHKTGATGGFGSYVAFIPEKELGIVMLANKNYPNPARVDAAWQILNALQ
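AmpC (5.3 nM in the dispensed reagent) in 20 mM phosphate pH 7.0 with 0.01% (detergent screen) or 0.0001% Triton X-100 was preincubated with compounds for 15 min at room temperature. Nitrocefin was then added from an 800 uM solution, and hydrolysis was followed at 480 nm.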
Sm TGR inh: blocks Schistosoma mansoni thioredoxin glutathione reductase | Q962Y6 | purified TGR, DTNB reduction, TNB absorbance 405 nm | Potency, µM (top dose mostly 114 µM), for inactives: at the highest dose activity change, negative = inhibition, most hits filed as inhibitors | 360,000 compounds, 3% hits | AID 485364; also: nearly all actives have a fitted effect of over 60% in size
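First, TGR (20 nM dispensed) and NADPH were mixed with compound. Second, a 15 min room-temperature incubation followed. Third, further NADPH and then DTNB were added to start the reaction. Finally, TNB absorbance was monitored kinetically.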
FBPA Giardia inh: Giardia lamblia aldolase inhibition. A8B2U2. purified Giardia FBPA. Potency, µM (titrated, usually from 59.6 µM), inactives show at the top dose activity, negative = inhibition, usual class: inhibitors. 290,000 compounds, 0.71% hits; also: nearly all actives have a fitted effect of over 55% in size
Target sequence (A8B2U2 whole entry, looked up): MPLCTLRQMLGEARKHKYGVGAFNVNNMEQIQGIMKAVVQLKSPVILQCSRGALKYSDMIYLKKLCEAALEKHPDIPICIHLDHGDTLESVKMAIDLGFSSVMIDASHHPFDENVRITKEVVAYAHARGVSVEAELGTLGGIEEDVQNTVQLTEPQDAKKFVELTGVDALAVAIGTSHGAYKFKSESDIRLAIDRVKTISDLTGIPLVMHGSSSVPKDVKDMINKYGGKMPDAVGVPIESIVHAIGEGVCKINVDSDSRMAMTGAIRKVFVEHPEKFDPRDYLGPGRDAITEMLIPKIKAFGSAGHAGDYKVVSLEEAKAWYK
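40 nM FBPA preincubated 10 min at RT with compound (up to 57.5 uM final), then substrate plus GAPDH/TPI/NAD/arsenate coupling and diaphorase/resazurin added. Fluorescence read after 20 min at RT, 525/598 nm.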
AmpC detergent: blocks E. coli AmpC beta-lactamase in detergent assay. P00811. AmpC hydrolysis of nitrocefin, absorbance 480 nm, 0.01% Triton. Potency, µM (top dose mostly 114 µM), for inactives: top-dose activity change, negative = inhibition, hits mostly inhibitors. 370,000 compounds, 0.041% hits;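 also: 0% = no-compound wells and -100% = no-enzyme wells; nearly all actives have a fitted effect of over 25% in size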
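20 mM phosphate pH 7.0 + 0.01% (detergent screen) or 0.0001% Triton X-100; 5.3 nM AmpC reagent; cpd preinc 15 min RT; nitrocefin (800 uM stock) to start; A480 q20 s × 4 min; Activity was normalised to no-enzyme and no-compound control wells.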
* marks the source's active call; other numbers are inactive results; ? = inconclusive; nt = not tested or not shown; [ ] = dose if it differs, or a comment. The list is not random: actives were taken first. Their share in the collection is about 3.6%. Calls follow the shape of the dose curve; as a rule, active = well fitted curve in the direction sought with a large enough effect; inconclusive = small, poorly fitted or top-dose-only effect, or another doubt; inactive = no such curve, though single readings can be large; an effect the other way counts as inactive or inconclusive. Unless noted, % is scaled to controls: 0 for no effect and ±100 for the full control effect; potency is read from the fitted curve at half-maximal effect.

SMILES	AmpC no deterg	Sm TGR inh	FBPA Giardia inh	AmpC detergent
CCc1ccccc1NC(=O)CSc1nnc(COc2ccccc2Cl)o1	nt	-0.8%	nt	15.1%
CC1(OC(=O)CCc2ccccc2)C(=O)C=C2C=C(c3ccsc3)OC=C2C1=O (configuration not stated)	28.2µM*	?	-1.8%	-1.2%
COc1ccc(/C=C/C(=O)c2ccc([N+](=O)[O-])o2)cc1OC	1.0%	6.31µM*	nt	-14.5%
O=C(Nc1ccc(Cl)cc1C(=O)O)c1ccc2c(c1)C(=O)N(Cc1ccco1)C2=O	-16.6%	50.1µM*	20.0%	-13.3%
CCOc1ccc(NC(=O)CC2SC(=O)N(c3ccccc3)C2=O)cc1 (configuration not stated)	-15.7%	?	-1.0%	2.5%
CN(CC(=O)Nc1cccc(F)c1)C(=O)c1cc([N+](=O)[O-])ccc1N1CCCCC1	-23.4%	5.0%	nt	-0.1%
CC(=O)Nc1ccc(C(=O)CCl)cc1	-25.2%	12.6µM*	nt	3.0%
CCCOc1ccc(/C(O)=C2/C(=O)C(=O)N(CCCN3CCOCC3)C2c2ccncc2)cc1 (configuration not stated)	-20.7%	11.2µM*	?	-1.8%
O=C(CSc1nnc(C2CCCCC2)n1-c1ccccc1)NCc1ccco1	-4.1%	44.7µM*	6.0%	?
CCOc1cccc(N2C(=O)CC(N3CCN(c4nc5ccccc5s4)CC3)C2=O)c1 (configuration not stated)	33.9%	?	0.6%	-4.6%
Cc1ccc(S(=O)Cc2nc(-c3ccc(C(=O)NC(C)c4ccccc4)cc3)oc2C)cc1 (configuration not stated)	nt	14.1µM*	nt	17.7%
COc1ccc(-c2sc3ccc(-c4ccc5c(c4)OCO5)cc3c2-c2ccc(OC)nc2)cc1	-12.1%	nt	nt	nt
CC(C)C[C@H]1C(=O)N2CCCC2[C@]2(O)O[C@](NC(=O)[C@@H]3C=C4c5cccc6[nH]cc(c56)CC4N(C)C3)(C(C)C)C(=O)N12 (some centres not stated)	93.9%	10µM*	?	?
COc1ccc(/C(O)=C2/C(=O)C(=O)N(CCN3CCOCC3)C2c2ccccn2)cc1OC (configuration not stated)	7.4%	50.1µM*	?	-3.7%
O=C(CN1CCN(S(=O)(=O)c2ccc(Cl)c(Cl)c2)CC1)N1CCCC1	61.1%	-27.4%	nt	2.7%
COc1ccc(Cl)cc1-c1nc(SCC(N)=O)n[nH]1	-11.6%	0.0%	2.3%	-1.0%
CC(C)(C)OC(=O)N1CCC(c2c(C(=O)NCCN3CCOCC3)cnn2-c2cccc(F)c2)CC1	nt	-8.2%	nt	-1.2%
CCCC1=C(C(=O)OCC)C(c2ccc(OC)c(CSc3ccccn3)c2)C(C#N)=C(N)O1 (configuration not stated)	-6.1%	31.6µM*	-8.2%	-10.4%
C=CCN(C(=O)CSC1=NC(=O)CN1C(C)=O)c1nc(C)c(-c2ccccc2)s1	29.4%	4.47µM*	-1.8%	-5.7%
CC(C)CCNC(=O)c1ccc2c(c1)NC(=O)C(CS(=O)(=O)Cc1cccc(Br)c1)N2 (configuration not stated)	nt	50.1µM*	nt	1.5%
COc1ccccc1-c1c(NC(=O)c2ccco2)n(-c2ccccc2)nc(C)c1=O	-6.6%	3.7%	5.8%	?
CCOC(=O)c1c(-c2ccc(C)o2)csc1NC(=S)NC(=O)c1ccc(F)cc1	-19.0%	-13.1%	7.3%	-7.1%
CC(OC(=O)c1cccnc1Cl)C(=O)Nc1ccc2c(c1)OCO2 (configuration not stated)	-16.9%	nt	nt	nt
CCN(CC)c1ccc(/C=N/NC(=O)C(O)(c2ccccc2)c2ccccc2)o1	-23.0%	14.1µM*	-10.9%	-1.5%
CCN(Cc1ccncc1)C(=O)C1CCC(=O)N(Cc2ccc(Cl)cc2)C1 (configuration not stated)	15.2%	-25.7%	nt	-7.9%
SMILES	AmpC no deterg	Sm TGR inh	FBPA Giardia inh	AmpC detergent
COCC(C)N1CC(O)=C(c2nc(-c3ccc(Cl)cc3)cs2)C1=N (configuration not stated)	27.2%	13.6%	1.1%	0.3%
O=C(O)c1cccc(C(=O)O)n1	-14.2%	-30.8%	28.2µM*	?
C=CCSc1nnc(-c2sc(-c3ccccc3)nc2C)n1C	0.0%	-12.7%	-27.3%	-10.1%
O=C(/C=C/c1cccc(Cl)c1)c1ccc([N+](=O)[O-])o1	-28.8%	0.708µM*	nt	?
O=C(CN(C(=O)Cn1nnc(-c2cccs2)n1)c1ccc2c(c1)OCCO2)NCc1ccccc1	-1.1%	-5.8%	-0.6%	-6.8%
CC(C)[C@@]1(NC(=O)[C@@H]2C[C@@H]3c4cccc5[nH]cc(c45)C[C@H]3N(C)C2)O[C@@]2(O)C3CCCN3C(=O)[C@H](Cc3ccccc3)N2C1=O (some centres not stated)	nt	nt	-7.6%	nt
COc1ccc(N2C(=O)CC(N3CCN(c4ccc(S(C)(=O)=O)cc4)CC3)C2=O)cc1 (configuration not stated)	-9.0%	17.8µM*	-1.9%	?
CCN(Cc1ccccc1)C(=O)c1ccc(CS(=O)c2ccccc2C)o1 (configuration not stated)	51.9%	14.1µM*	nt	6.2%
O=C1c2nc3cc(-c4ccco4)[nH]n3c(=O)c2CN1Cc1ccccc1	-39.3%	20µM*	1.7%	0.7%
Cc1cc(C)c(S(=O)(=O)/N=C2\C=C(NS(=O)(=O)c3ccccc3)C(=O)c3ccccc32)c(C)c1	-52.9%	-3.3%	?	-1.6%
CCCN(CC1CC1)S(=O)(=O)c1ccc(S(N)(=O)=O)cc1	0.501µM*	-3.0%	4.2%	?
Cc1nc(NC(=O)COC(=O)C2CC3CCCC(C2)C3=O)c(Cl)cc1Cl (configuration not stated)	-14.5%	nt	nt	nt
COc1cccc(C2=CC(c3cccc(OC)c3OC)n3nnnc3N2)c1 (configuration not stated)	-25.0%	39.8µM*	-5.0%	2.9%
COc1ccc2nc(NC(=O)CSCc3c(C)noc3C)sc2c1	25.1µM*	3.0%	nt	?
COc1ccc(C(=O)OCC(=O)c2ccc(CNC(C)=O)s2)cc1	-9.1%	-8.8%	nt	-1.3%
O=C(O)c1cccc(N2C(=O)/C(=C/c3ccc([N+](=O)[O-])cc3)C=C2c2ccccc2)c1	-26.0%	25.1µM*	-6.2%	-9.8%
COC(=O)N1C(=O)[C@](c2ccccc2)(C2CCCC2)N1C(=O)OC	33.5%	20µM*	10.7%	7.8%
Cc1ccc(NC(=O)c2sc3ncn(CC(=O)N4CCOCC4)c(=O)c3c2C)c(Br)c1	36.6%	-10.2%	nt	0.2%
O=C(CC1SC(=O)N(c2ccccc2)C1=O)Nc1cccc2ccccc12 (configuration not stated)	17.8µM*	?	-14.3%	-4.2%
CCOC(=O)c1ccc(CN(Cc2ccccc2)S(=O)(=O)c2ccc(C)cc2)cc1	nt	6.7%	nt	-5.3%

From PubChem BioAssay
